The values below come from PubChem BioAssay (EPA / NIEHS).

Results filed as inconclusive are left out. The source made the active and inactive calls. Rule for the calls: active = hit-call score of the fitted dose curve at least 0.9, where 1 is the maximum; inconclusive = response in the unintended direction; inactive = score below 0.9.

The target in this assay is human Peroxisome Proliferator-activated Receptor delta (PPARd), PPARD (gene 5467) (UniProt Q03181). In words: ATG_PPARd_TRANS: Attagene TRANS-FACTORIAL HepG2 Assay for human Peroxisome Proliferator-activated Receptor delta (PPARd) (AID 2283002). The protocol: ATG_TRANS is a cell-based, multiplexed-readout assay that uses HepG2, a human liver cell line, with measurements taken at 24 hours after chemical dosing in a 24-well plate.ATG_PPARd_TRANS is one of 30 assay component(s) measured or calculated from the ATG_TRANS assay. It is designed to make measurements of mRNA induction, a form of inducible reporter, as detected with fluorescence intensity signals by Reverse transcription polymerase chain reaction (RT-PCR) and Capillary electrophoresis technology.Data from the assay component ATG_PPARd_TRANS was analyzed into 1 assay endpoint. This assay endpoint, ATG_PPARd_TRANS, was analyzed in the positive analysis fitting direction relative to DMSO as the negative control and baseline of activity. Using a type of inducible reporter, measures of mRNA for gain-of-signal activity can be used to understand the reporter gene at the transcription factor-level as they relate to the gene PPARD. Furthermore, this assay endpoint can be referred to as a primary readout, because this assay has produced multiple assay endpoints where this one serves a reporter gene function. To generalize the intended target to other relatable targets, this assay endpoint is annotated to the nuclear receptor intended target family, where the subfamily is non-steroidal.
Sequence of human Peroxisome Proliferator-activated Receptor delta (PPARd), PPARD (gene 5467) (Q03181 whole entry, looked up): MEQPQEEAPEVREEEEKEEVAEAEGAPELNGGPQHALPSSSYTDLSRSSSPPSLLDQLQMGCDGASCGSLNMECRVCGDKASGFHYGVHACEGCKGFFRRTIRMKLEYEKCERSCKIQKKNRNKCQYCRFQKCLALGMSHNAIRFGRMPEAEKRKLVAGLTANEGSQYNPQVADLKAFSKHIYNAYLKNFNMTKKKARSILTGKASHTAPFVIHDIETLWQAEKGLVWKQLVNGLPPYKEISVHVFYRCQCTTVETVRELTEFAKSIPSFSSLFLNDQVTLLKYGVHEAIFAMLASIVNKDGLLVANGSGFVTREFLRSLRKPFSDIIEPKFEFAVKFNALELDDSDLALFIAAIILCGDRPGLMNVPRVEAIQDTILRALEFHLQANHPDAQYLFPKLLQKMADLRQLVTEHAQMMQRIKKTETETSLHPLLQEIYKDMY
Human liver HepG2 cells are transiently transfected with multiple reporter transcription units (MRTUs) in 6-well plates using FuGene 6 reagent (Roche; 3 ml FuGene/1 mg DNA). The MRTU constructs are regulated by a cis-regulating element (promoter). […] A major difference between the CIS and TRANS system is that in CIS activities of endogenous TFs are measured, whereas the TRANS assay evaluates changes in activities of exogenous, chimeric NR-Gal4 proteins. […] At the end of 24 hour incubation, total RNA was isolated using TriZol reagent (Invitrogen). The isolated RNA is then reverse-transcribed using oligo(dT) primer and Mo-MLV reverse transcriptase (Invitrogen) with DNAse I (Ambion) treatment for 30 min. The one-tenth of the produced cDNA was amplified by PCR using Taq DNA polymerase (Invitrogen) and two reporter sequence-specific primers. The PCR products were fluorescently labeled by primer extension with 6-arboxyfluorescein (6-FAM) 5'-labeled reporter sequence-specific primer (2 min at 95 C, 20 s at 68 C and 10 min at 72 C) and these products were digested with 5U of HpaI (New England Biolabs) for 2h at 37 C. The fragments were purified using Qiaquick PCR columns (Qiagen), analyzed on an ABI 3130xL genetic analyzer (Applied Biosystems) with peak positions identified by using a set of X-rhodamine (ROX)-labeled MapMarker1000 molecular weight standards (BioVentures). The raw capillary electrophoresis data was processed using Attagraph software (Attagene).
In the case of `CS(=O)(=O)c1ccc(C(=O)C2C(=O)CCCC2=O)c([N+](=O)[O-])c1`, the compound was called inactive.
For `COC(=O)NC(=S)Nc1ccccc1NC(=S)NC(=O)OC`, the compound was called inactive.
To `CCCCC(O)(Cn1cncn1)c1ccc(Cl)cc1Cl` (stereo not given) belongs “inactive”.
For `N#Cc1c(Cl)cccc1Cl`, the compound was classed as inactive.
As for `O=C(Nc1ccccc1-c1ccc(Cl)cc1)c1cccnc1Cl`, the compound was called inactive.
Take `CCNC(=O)NC(=O)C(C#N)=NOC`: the outcome was inactive.
Turning to `COC(=O)N(C(=O)N1CO[C@@]2(C(=O)OC)Cc3cc(Cl)ccc3C2=N1)c1ccc(OC(F)(F)F)cc1`, the result was inactive.
For `Nc1cnn(-c2ccccc2)c(=O)c1Cl`, the compound was classed as inactive.
As to `CCCC(=NOCC)C1=C(O)CC(CC(C)SCC)CC1=O` (stereo not given), the result was inactive.
For the compound `CC(C)(C)C(=O)C(Oc1ccc(Cl)cc1)n1cncn1` (stereo not given), the call was inactive.
With `CSC(=O)c1c(C(F)F)nc(C(F)(F)F)c(C(=O)SC)c1CC(C)C`, the call was inactive.
Turning to `O=c1n(Cl)c(=O)n(Cl)c(=O)n1Cl`, the call was inactive.
For `COP(=O)(OC)O/C(C)=C/C(=O)N(C)C`, the call was inactive.
For the compound `COP(=S)(OC)SCn1nnc2ccccc2c1=O`, the compound was classed as inactive.
On to `N#CN=C1SCCN1Cc1ccc(Cl)nc1`, for which the call was inactive.
Take `Cn1c(-c2ccccc2)cc(-c2ccccc2)[n+]1C`: the compound was called inactive.
To `CCOc1nc(F)cc2nc(S(=O)(=O)Nc3c(Cl)cccc3Cl)nn12` belongs “inactive”.
For `CCN(CC)C(=O)C(C)Oc1cccc2ccccc12` (stereo not given) the value was “inactive”; for `CNC(=O)N(C)c1nnc(C(C)(C)C)s1`, “inactive”; for `CCCN(CC)CC1COC2(CCC(C(C)(C)C)CC2)O1` (stereo not given), “inactive”.
With `CC(C)=CC1C(C(=O)OCc2coc(Cc3ccccc3)c2)C1(C)C` (stereo not given), the compound was classed as inactive.
Consider `Cc1nc(N(C)C)nc(OC(=O)N(C)C)c1C`, for which the call was inactive.
Turning to `CC1(C)CON(Cc2ccccc2Cl)C1=O`, the outcome was inactive.
To `CCN(CC)c1nc(C)cc(OP(=S)(OC)OC)n1` belongs “inactive”.
Consider `CC(C)N1C(=O)c2ccccc2NS1(=O)=O`, for which the outcome was inactive.
To `CC(C)Nc1nc(Cl)nc(NC(C)C)n1` belongs “inactive”.
To `COP(=S)(OC)Oc1ccc([N+](=O)[O-])c(C)c1` belongs “inactive”; to `CC(C)Oc1cccc(NC(=O)c2ccccc2C(F)(F)F)c1`, “inactive”.
Regarding `CC(C)C1(C)N=C(c2ncccc2C(=O)O)NC1=O` (stereo not given), the result was inactive.
For the compound `COC(=O)c1c(C(F)F)nc(C(F)(F)F)c(C2=NCCS2)c1CC(C)C`, the outcome was inactive.
Regarding `Cc1c(COC(=O)[C@@H]2[C@H](/C=C(\Cl)C(F)(F)F)C2(C)C)cccc1-c1ccccc1`, the compound was classed as inactive.
For `Cc1cc(C)nc(Nc2ccccc2)n1` the value was “inactive”.
For the compound `CC(C)N1C(=O)N(c2ccccc2)CSC1=NC(C)(C)C`, the result was inactive.
Regarding `O=P(O)(O)CCCl`, the outcome was inactive.
For `CCSC(=O)N1CCCCCC1` the value was “inactive”; for `CCOP(=O)(OCC)Oc1nc(Cl)c(Cl)cc1Cl`, “inactive”; for `CO/N=C(/C1=NOCCO1)c1ccccc1Oc1ncnc(Oc2ccccc2Cl)c1F`, “inactive”.
`O=C1C2CC=CCC2C(=O)N1SC(Cl)(Cl)Cl` (stereo not given): the outcome was inactive.
To `CC1(C)C(C(=O)OC(C#N)c2cccc(Oc3ccccc3)c2)C1(C)C` (stereo not given) belongs “inactive”.
On to `CN=C=S`, for which the outcome was inactive.
